Assay results as given in PubChem BioAssay AID1851 (National Center for Advancing Translational Sciences (NCATS), 2009).
Out of some 16,000 compounds screened, about 5,100 (32%) were called active. Inconclusive results (about 25%) are left out. The call rests on the fitted dose curve; in most records, active means well fitted curve in the direction sought with a large enough effect; inconclusive means small, poorly fitted or top-dose-only effect, or effect the other way; inactive means no such curve, though single readings can be large or run the other way. The list shows a part of the results.

biological target: Cytochrome P450 3A4 (Homo sapiens) (UniProt P08684); test: Cytochrome panel assay with activity outcomes; conditions: recombinant CYP, pro-luciferin dealkylation, luminescence, p450-cyp3a4; series mostly up to 57.1 µM; activity, negative = inhibition: at the top concentration
Sequence (P08684 whole entry, looked up): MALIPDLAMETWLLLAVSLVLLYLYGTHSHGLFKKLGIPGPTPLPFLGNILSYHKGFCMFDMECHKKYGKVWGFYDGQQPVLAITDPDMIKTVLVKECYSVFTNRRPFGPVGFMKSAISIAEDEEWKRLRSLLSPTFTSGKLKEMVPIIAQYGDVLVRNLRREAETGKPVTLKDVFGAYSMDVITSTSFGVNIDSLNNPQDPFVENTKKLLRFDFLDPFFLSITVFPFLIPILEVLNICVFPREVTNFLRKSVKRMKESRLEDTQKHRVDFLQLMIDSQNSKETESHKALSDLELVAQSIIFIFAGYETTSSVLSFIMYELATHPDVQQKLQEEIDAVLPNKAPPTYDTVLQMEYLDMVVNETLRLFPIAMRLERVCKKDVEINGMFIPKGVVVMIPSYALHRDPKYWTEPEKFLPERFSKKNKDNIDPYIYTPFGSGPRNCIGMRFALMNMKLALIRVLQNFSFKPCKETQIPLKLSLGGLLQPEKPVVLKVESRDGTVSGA
On the % scale 0 is the no-effect control and ±100 the full control effect.

activity, negative = inhibition, inactive:
COc1nc(N)nc2c1ncn2[C@@H]1C[C@H](O)[C@@H](CO)O1 -13.7% [at 11.4 µM]
CCCc1nc2ccccc2c(C(=O)OCC(=O)Nc2cccc(S(=O)(=O)N3CCOCC3)c2)c1CC -27.2% [at 2.29 µM]
COC(=O)CN(c1ccccn1)S(=O)(=O)c1ccccc1 -3.69%
N[C@@](CCc1ccccc1)(C(=O)O)c1ccccc1 -0.157% [at 11.4 µM]
CCC(C)c1ccc(Nc2ncccc2C#N)cc1 (stereo unspecified) -6.67% [at 2.29 µM]
COc1ccc(Nc2ncc(C(=O)N3CCN(Cc4ccccc4)CC3)c3ccccc23)cc1 -29.5% [at 2.29 µM]
COc1ccc(C)cc1NC(=O)c1cc2cc3ccc(C)cc3nc2o1 -12.1%
NS(=O)(=O)c1ccc(N=Nc2nc3[nH]cnc(=S)c3[nH]2)cc1 -11.9% [at 11.4 µM]
COc1ccc(NC(=O)NCCCN2CCCCC2C)cc1 (stereo unspecified) -9.37%
CCNc1ncc2nc(-c3ccc(F)cc3)c(=O)n(-c3ccccc3)c2n1 -12.8%
CC(=O)c1c(C(C)=O)c(C)n(NC(=O)c2ccccc2Cl)c1C 17.3%
CC(=O)OC[C@@H]1O[C@H](CCON=C(C)C)C=C[C@@H]1OC(C)=O -14.8% [at 11.4 µM]
O=S1(=O)OC(c2ccc(O)cc2)(c2ccc(O)cc2)c2ccccc21 -11.8% [at 11.4 µM]

AC50, inactive:
COc1ccc(C(=O)Nc2ccc(OCC(F)(F)C(F)F)c(C(F)(F)F)c2)cc1OC

AC50, active:
C[C@H](NC(=O)/C(C#N)=C/c1ccc(O)c(O)c1)c1ccccc1 3.16 µM
CCOC(=O)C(NC(=O)CC)(Nc1sc2c(c1C(=O)OC)CCN(C)C2)C(F)(F)F (stereo unspecified) 12.6 µM
Cc1noc(C)c1-c1nc(NCc2cccs2)c2ccccc2n1 6.31 µM
CN(C)C(=O)c1ccc(-c2cncnc2NCc2cccs2)cc1 3.16 µM
COc1ccccc1NCc1nnc(SCC(=O)N/N=C/c2ccco2)n1-c1ccc(Cl)cc1Cl 5.01 µM
COc1ccc(/C=N/NC(=O)CCCOc2ccc(Cl)cc2Cl)cc1[N+](=O)[O-] 14.1 µM
CC1CC(OCC(O)CN2CCN(Cc3ccccc3)CC2)CC(C)(C)C1 (stereo unspecified) 8.91 µM
CN(C)S(=O)(=O)Oc1ccsc1C(=O)Nc1cccc(Cl)c1 10 µM
COc1ccccc1-c1ccc2ncnc(Nc3ccccc3)c2c1 12.6 µM
CN(C)c1ccc(-c2ccc3ncnc(NCc4ccccc4)c3c2)cc1 2.51 µM
CCN(CC(=O)NCc1cccs1)S(=O)(=O)c1ccc(C(C)C)cc1 7.08 µM
O=c1[nH]c2cc(Br)cnc2nc1/C=C(\O)c1ccc(F)cc1 5.01 µM
